This is a sample that favours compounds with a hit; in the whole collection about 12% have one here.
HP1b chromo inh – HP1-beta chromodomain-methylated histone interaction inhibition; AlphaScreen HP1-beta / biotin-H3K9me3 peptide binding; Potency, µM (series often up to 114 µM), for the others: at the top dose activity change, negative = inhibition, usual class: inhibitors; actives 0.56% (n = 390,000); AID 540317; further: nearly all actives have a fitted effect of over 70% in size
Target sequence (P83916 whole entry, looked up): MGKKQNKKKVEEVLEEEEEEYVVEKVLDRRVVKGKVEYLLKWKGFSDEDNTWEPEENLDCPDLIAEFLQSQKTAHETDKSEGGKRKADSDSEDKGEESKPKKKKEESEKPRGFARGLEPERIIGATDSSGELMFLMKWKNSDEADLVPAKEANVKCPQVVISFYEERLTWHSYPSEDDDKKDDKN
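Compound inhibition of the preformed complex between 50 nM HP1-beta and 50 nM biotinylated H3K9me3 peptide was read by AlphaScreen. Buffer was PBS pH 7.4 with 0.01% Tween-20. Incubations ran 30 min at room temperature, with 10 ug/mL donor/acceptor beads.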
G9a block – inhibitors of human histone lysine methyltransferase G9a; G9a H3K9 monomethylation, AlphaScreen, 2 h; Potency, µM (titrated, usually from 102 µM), without a hit: top-dose activity, negative = inhibition, hits mostly inhibitors; actives 8.8% (n = 350,000); AID 504332; further: on the % scale 0 is the no-effect control and ±100 the full control effect; nearly all actives have a fitted effect of over 75% in size
Target sequence (Q96KQ7 913-1193 limits assumed): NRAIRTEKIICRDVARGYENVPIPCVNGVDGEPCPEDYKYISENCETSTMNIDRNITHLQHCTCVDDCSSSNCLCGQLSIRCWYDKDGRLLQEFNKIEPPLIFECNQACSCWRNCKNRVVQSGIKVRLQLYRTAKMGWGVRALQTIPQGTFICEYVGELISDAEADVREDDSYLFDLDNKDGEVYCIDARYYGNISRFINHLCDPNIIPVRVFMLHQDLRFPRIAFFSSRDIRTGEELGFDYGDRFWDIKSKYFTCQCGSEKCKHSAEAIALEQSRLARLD
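Using a bead-based AlphaScreen, monomethylated H3K9 product from 2 h room-temperature reactions (G9a 20 nM, peptide 500 nM, SAM 20 uM) was detected with 0.5 ug/mL rabbit anti-H3K9me1 antibody.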
Sfp inh – blocks B. subtilis Sfp PPTase activity. Q9F4F7. Biochemical Sfp PPTase activity, qHTS. Potency, µM, inactives show largest response in the series, negative = inhibition, most hits filed as inhibitors. actives 3.5% (n = 310,000). AID 1490;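 further: the enzyme is Sfp with the accession as filed and its product quenches rhodamine fluorescence; 0% = enzyme reaction without inhibitor and -100% = no enzyme wells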
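Fluorescence-quenching assay with 15 nM Sfp, 5 uM rhodamine-CoA and 12.5 uM BHQ-2-labelled ybbR peptide in pH 7.6 Hepes/MgCl2 buffer. Enzyme was pre-incubated with compound for 15 min at room temperature. Rate was taken from the 30-min fluorescence change (525/598 nm).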
PLK1 PBD block – PLK1 (human) polo-box domain binding inhibition; P53350; Plk1 PBD binding of FITC phosphopeptide, fluorescence polarization; Potency, µM, inactives show max response, negative = inhibition, hits mostly inhibitors; actives 2.8% (n = 360,000); AID 720504; further: series mostly up to about 57 µM; on the % scale 0 is the no-effect control and ±100 the full control effect; nearly all actives have a fitted effect of over 65% in size
BAZ2B block – inhibitors of human BAZ2B bromodomain | AID 504333 | AlphaScreen BAZ2B-H3K14Ac peptide displacement | Potency, µM (doses to about 114 µM), for inactives: top-dose activity change, negative = inhibition, most hits filed as inhibitors | actives 4.4% (n = 360,000) | Q9UIF8; further: on the % scale 0 is the no-effect control and ±100 the full control effect; nearly all actives have a fitted effect of over 60% in size
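Protein-peptide AlphaScreen: BAZ2B 50 nM, b-H3K14Ac 50 nM, 1x PBS pH 7.4 + 0.01% Tween-20. Preincubation 30 min RT; cpd 30 min RT (top 110 uM); beads 20 min RT, light-protected.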
JMJD2A Tudor – blocks the human JMJD2A Tudor domain; actives 4.4% (n = 390,000); AID 504339; O75164; Potency, µM (doses to about 114 µM), for inactives: at the top dose activity change, negative = inhibition, actives largely listed as inhibitors; AlphaScreen JMJD2A-Tudor / H3K4me3 peptide binding; further: on the % scale 0 is the no-effect control and ±100 the full control effect; nearly all actives have a fitted effect of over 50% in size
An asterisk follows results filed as active; ? = inconclusive; nt = no result shown; ! = a repeat was not active; [ ] = another dose, or the depositor's remark. The call rests on the fitted dose curve; in most records, active means well fitted curve in the direction sought with a large enough effect; inconclusive means small, poorly fitted or top-dose-only effect, or another doubt; inactive means no such curve, though single readings can be large; an effect the other way counts as inactive or inconclusive. Potency means the concentration at half of the fitted maximal effect.

SMILES | HP1b chromo inh | G9a block | Sfp inh | PLK1 PBD block | BAZ2B block | JMJD2A Tudor
CCOc1cc(-c2ccc(OC(=O)c3ccc(OC)cc3)c(OC)c2)cc(=O)c2c(C)oc(C)c12 | -7% | 16µM* | nt | nt | ? | ?
COc1cc(OC)c(NC(C)C(=O)NCc2ccccc2)cc1Cl (centres undefined) | 14% | ? | ? | -8% | ? | -28%
O=C(Nc1ccc(C(=O)O)cc1)/C(=C\c1ccc2c(c1)OCO2)NC(=O)c1ccc(Br)o1 | -13% | 2% | 6% | 27µM* | -4% | 45µM*
Cc1ccc[n+](-c2nc3ccccc3nc2C(=C=[N-])C#N)c1 | 6% | 50µM*! | -17% | 2% | ? | -6%
CN(C)C(=O)OC1=C(c2ccccc2)Sc2ccccc2-n2cccc21 | nt | -26%[59 µM] | -16% | nt | nt | nt
S=C(Nc1ccccc1)Nn1cnnc1 | -19% | 1.4µM* | 13µM* | 19µM* | ? | -26%
COc1cc(NS(=O)(=O)c2ccc(NC(=S)NC(=O)/C=C/c3ccco3)cc2)ncn1 | ? | ? | -27% | 13µM* | -35% | 18µM*
CC1=C(C(=O)Nc2cccc(Cl)c2C)C2(CCCCCC2)OC1=O | 24% | 1%[59 µM] | nt | nt | -10% | -9%
CCCCNC(=O)C1(NC(=O)Nc2ccc(C)cc2)CCCCC1 | -11% | 11% | 12% | 7.5µM* | -2% | -32%[11.4 µM]
CN1/C(=C\C(=O)c2cccnc2)Sc2ccccc21 | 49% | 28µM* | 22µM* | -16% | -2% | 3%
NC(=O)C1CCN(C(=O)CSc2ccsc2[N+](=O)[O-])CC1 | 23% | ? | 9% | -17% | -21% | -22%
COc1ccc(OC)c(C2/C(=C(/O)c3ccccc3)C(=O)C(=O)N2Cc2ccco2)c1 (centres undefined) | 42% | -4%[59 µM] | 2% | -3% | -10% | -9%
O=C(CNCc1cccs1)Nc1ccc(OC(F)(F)F)cc1 | 28µM* | -12%[2.33 µM] | -27% | 0% | 28µM* | 4µM*
CCC(=O)Nc1ccc(NC(=O)CCc2ccccc2)cn1 | 27% | -17% | 28% | 2% | -4% | -4%
CCCC1CC(C(=O)NC(C(C)Cl)C2OC(SC)C(O)C(O)C2O)N(C)C1 (centres undefined) | 18% | -6%[12.7 µM] | 3% | -5% | 1% | -11%
COc1cccc(-c2csc(NC(C)=O)n2)c1 | -11% | 10µM* | -13% | ? | 5% | -8%
CCOC(=O)C1CCN(C(=O)CC(C)S(=O)(=O)c2ccc3c(c2)NC(=O)CO3)CC1 (centres undefined) | 32% | 71µM* | 9% | -18% | -3% | -13%
COc1ccc(-c2ccc3c(N)c(C(=O)Nc4ccc(C)cc4C)sc3n2)cc1OC | 44% | ? | nt | nt | -13% | -14%
COCCc1ccc(OC2(C)CCN(Cc3cccc(OCOC)c3)C2)cc1 (centres undefined) | nt | nt | nt | -3% | nt | nt
COc1ccc(C(=O)COC(=O)C(C)N2C(=O)C3C4CCC(C4)C3C2=O)cc1 (centres undefined) | 10% | 6%[12.7 µM] | 11% | -8% | 38% | -12%
CC1C(=O)N2CCCc3cc(NC(=O)c4ccccc4C(F)(F)F)cc1c32 (centres undefined) | 22% | -44% | nt | -7% | 6% | -11%
Cc1ccc(N(C)S(=O)(=O)c2ccc3c(c2)CCC(=O)N3)cc1C | nt | nt | nt | nt | nt | -9%
COc1cc(OC)cc(C(=O)NCCN2CCOCC2)c1 | ? | 8.9µM* | -21% | -1% | 50µM* | 10µM*
COc1cccc(NC(=O)CCc2nc3c(C)nn(-c4ccc(C)cc4)c3n(C)c2=O)c1 | -6% | -24%[59 µM] | nt | nt | -20% | -12%
Cn1c2cc(Br)sc2c2cnn(Cc3c(F)cccc3F)c(=O)c21 | nt | -31%[12.7 µM] | nt | nt | 8% | nt
SMILES | HP1b chromo inh | G9a block | Sfp inh | PLK1 PBD block | BAZ2B block | JMJD2A Tudor
CCC(=O)N1N=C(c2cccs2)CC1c1ccc(C)cc1 (centres undefined) | 29% | 13% | -5% | 27µM* | 14% | -34%
CCOc1ccc(NC(=O)CN2CCN(CC(=O)Nc3ccc(F)cc3)CC2)cc1 | 67% | 3%[12.7 µM] | 10% | -7% | 1% | -10%
COc1ccccc1C(=O)NCc1nnnn1-c1ccc(C)c(C)c1 | 19%[57 µM] | 15%[59 µM] | nt | nt | 8% | -10%
Cc1nn(-c2ccccc2)c(=S)c2ccccc12 | 37% | 13µM* | -23% | 0% | ? | 7%
Cc1ccc(S(=O)(=O)N2CCC(c3nnc(-c4cccc(C)c4)o3)CC2)cc1 | 1% | 3.5µM* | nt | nt | -16% | -17%
COc1ccc(OC)c(NC(=O)CSc2sc3c(O)cc(=O)[nH]c3c2C#N)c1 | ? | ? | -24% | ? | ? | 16µM*
Cc1ccc(CN(Cc2ccco2)C(=O)COc2cccc(C)c2C)o1 | 29% | -3%[59 µM] | nt | nt | 9% | ?
O=Cc1cc(N=Nc2cccc(C(=O)O)c2)ccc1O | 9% | ? | -7% | -20% | ? | -13%
CCCCOc1cc(NCc2ccccc2)c2ncn(C(C)C)c2c1 | ? | nt | nt | -4% | nt | 40µM*
Cc1cc2c(c(=O)o1)[C@H](O)[C@H]1O[C@@H]1C2=O | nt | nt | -13% | nt | nt | nt
CCOc1ccccc1NC(=O)CCS(=O)(=O)c1ccc(OC)cc1 | 27% | -38% | 12% | -4% | 6% | -1%
COn1c(C)c(C(C)=O)c2c3nonc3ccc21 | 24% | 3% | -24% | -23% | 13% | 2%
Cc1ccc(S(=O)(=O)N2CCN(C(=O)Cc3ccccc3)CC2)cc1C | 35% | ? | nt | -6% | 5% | -21%
CN(C)CCCNCCCNC(=O)/C(=N\O)c1ccccc1 | -4% | 50µM* | 11% | -10% | -39% | ?
COc1ccc(/C=C(\NC(=O)c2ccccc2)C(=O)OCC2CCCN3CCCCC23)cc1OC (centres undefined) | 32% | -33% | 10% | -10% | -1% | -12%
CCOCCc1nn2c(=O)cc(COC(=O)c3ccccc3OC)nc2s1 | 70% | 15%[59 µM] | nt | nt | -4% | 9%
O=C1C(=O)N(C2CCN(C(=O)c3ccc(F)cc3)CC2)CCN1Cc1ccc(F)cc1 | 27% | -3%[59 µM] | nt | nt | -2% | 3%
CC(C)CCNC(=O)Nc1ccc2c(c1)N(C)C(=O)c1ccccc1S2 | 55% | -31%[59 µM] | nt | nt | ? | -16%
COc1cccc(/C=N/n2c(-c3cc(C)[nH]n3)n[nH]c2=S)c1 | ? | 2.5µM* | ? | -15% | -34% | 3.2µM*
CCOC(=O)C(C)Sc1nnc(Cc2cc(=O)[nH]c(=O)[nH]2)n1-c1ccc(Cl)cc1 (centres undefined) | 13% | ? | -2% | 21µM* | 3% | ?
CCNc1nc(NCC)n2c(SCC(=O)Nc3ccc(CC)cc3)nnc2n1 | ? | 2.5µM* | nt | 6.7µM* | -33% | ?
O=C(COC(=O)Cc1cccc(C(F)(F)F)c1)NC1CC1 | 57% | 7% | 21% | -10% | -8% | 7%
O=C1C(NS(=O)(=O)c2cccs2)=C(N2CCOCC2)C(=O)c2ccccc21 | ? | 40µM* | 1% | -9% | 40µM* | ?
CCCCc1ccc(/C=C(\C#N)C(N)=S)s1 | 25µM* | 35µM* | 40µM* | -16% | 45µM* | 35µM*
O=C(Nc1nc(-c2ccc(Cl)cc2)cs1)C1=COCCO1 | -7% | -4%[0.501 µM] | nt | -5% | -11% | -21%

Screening data as filed in PubChem.
